Screening results as filed in PubChem BioAssay.
Most compounds without a hit are left out; they make up all but 19% or so of the library.
RORg inh – ROR gamma (mouse) transcription inhibition; Potency, µM (top dose mostly 53.6 µM), for the others: top-dose activity change, negative = inhibition, actives largely listed as inhibitors; Drosophila S2 Gal4-RORgamma UAS-luciferase reporter, 20 h; P51450; 5.4% of 310,000 active; further: nearly all actives have a fitted effect of over 60% in size
Target sequence (P51450 whole entry, looked up, the tested form may be a part): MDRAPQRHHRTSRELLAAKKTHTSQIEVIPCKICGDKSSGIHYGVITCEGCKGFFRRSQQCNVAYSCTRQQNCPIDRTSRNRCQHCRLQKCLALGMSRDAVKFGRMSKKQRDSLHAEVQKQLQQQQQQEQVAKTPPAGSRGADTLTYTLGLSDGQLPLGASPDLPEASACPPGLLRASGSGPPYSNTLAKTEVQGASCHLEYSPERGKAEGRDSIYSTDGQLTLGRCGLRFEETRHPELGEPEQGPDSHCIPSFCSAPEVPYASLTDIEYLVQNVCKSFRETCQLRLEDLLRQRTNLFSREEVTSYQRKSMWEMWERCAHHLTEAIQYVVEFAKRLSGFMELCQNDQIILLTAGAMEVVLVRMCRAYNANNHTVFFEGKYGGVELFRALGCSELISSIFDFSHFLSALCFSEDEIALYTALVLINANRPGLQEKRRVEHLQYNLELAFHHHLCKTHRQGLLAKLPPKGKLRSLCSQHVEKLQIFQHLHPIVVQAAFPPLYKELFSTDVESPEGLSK
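Drosophila Schneider cells stably carrying a metallothionein-driven Gal4 DBD–ROR gamma fusion and a UAS-Photinus luciferase reporter were exposed to compound for 1 hr, then induced with copper sulfate (700 uM final) for 20 hr at ambient temperature before luminescence reading.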
TDP1 inh – inhibitors of human tyrosyl-DNA phosphodiesterase TDP1. recombinant TDP1, AlphaScreen DNA substrate cleavage. Potency, µM (series often up to 130 µM), for the others: at the highest dose activity change, negative = inhibition, usual class: inhibitors. 0.28% of 350,000 active. AID 485290; further: nearly all actives have a fitted effect of over 40% in size
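Recombinant E. coli-expressed Tdp1 (1 nM) preincubated with compound 15 min at RT, then 5'-biotin/3'-phosphotyrosine-FITC DNA substrate (15 nM) added for 5 min. AlphaScreen beads (10 ug/ml) added, 10 min RT; tyrosine-FITC cleavage read as signal loss.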
DT40 TDP1 CPT – growth inhibition of DT40 Tdp1-/-;hTDP1 cells with camptothecin (screen for TDP1 inhibitors); chicken DT40 Tdp1-/-;hTDP1 cells + 20 nM CPT, ATP luminescence, 48 h; Potency, µM (titrated, usually from 46.2 µM), for inactives: at the top dose activity change, negative = growth inhibition, actives largely listed as inhibitors; 12% of 420,000 active; further: nearly all actives have a fitted effect of over 55% in size
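Chicken DT40 Tdp1-/- cells complemented with human TDP1, 400 cells/well, exposed to compounds plus 20 nM camptothecin for at least 48 h at 37 C; viability read as ATP content by CellTiter-Glo luminescence.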
VP16 counter – counter-screen for ROR gamma inhibitors: Gal4-VP16 reporter; 3.5% of 310,000 active; Potency, µM (highest dose often 53.6 µM), inactives show top-dose activity, negative = inhibition, usual class: inhibitors; Drosophila S2 Gal4-VP16 UAS-luciferase, luminescence, 20 h; AID 2546;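 further: Gal4-VP16 expression switched on by copper sulfate through the metallothionein promoter; nearly all actives have a fitted effect of over 50% in size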
DT40 TDP1 no CPT – qHTS for Inhibitors of human tyrosyl-DNA phosphodiesterase 1 (TDP1): qHTS in cells in absence of CPT; 15% of 420,000 active; DT40 Tdp1-/- hTDP1 cells, no CPT, ATP luminescence, 48 h; Potency, µM (doses to about 46.2 µM), inactives show at the highest dose activity change, negative = growth inhibition, usual class: inhibitors; AID 686978, 2013; further: nearly all actives have a fitted effect of over 55% in size
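DT40 Tdp1-/-;hTDP1 cells, no CPT (DMSO vehicle only), 400 cells/well; compounds pin-transferred; ≥48 hr, 37 °C; CellTiter-Glo 30 min RT dark, luminescence read.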
An asterisk follows results filed as active; ? = inconclusive; . = not tested or not shown; [ ] = remark or other dose. The call rests on the fitted dose curve; in most records, active means well fitted curve in the direction sought with a large enough effect; inconclusive means small, poorly fitted or top-dose-only effect, or another doubt; inactive means no such curve, though single readings can be large; an effect the other way counts as inactive or inconclusive. On the % scale 0 is the no-effect control and ±100 the full control effect; potency means the concentration at half of the fitted maximal effect.

SMILES | RORg inh | TDP1 inh | DT40 TDP1 CPT | VP16 counter | DT40 TDP1 no CPT
COc1ccc(OC)c2nc3c(C(=O)NCCN(C)C)cccc3nc12 | . | . | 1.6µM* | . | 2.6µM*
CCOC(=O)c1oc2ccccc2c1NC(=O)C1CCCCC1 | -3% | 5% | -18% | -13% | -37%
COc1ccc(CCNc2nc(SCc3cccc(Cl)c3)nc3ccccc23)cc1OC | . | 5% | ? | . | 8.2µM*
CCNc1oc(-c2ccc(COc3ccc(Cl)cc3)o2)nc1C#N | . | -1% | ? | . | ?
CCc1ccc(Nc2nnc(SCC(=O)Nc3sccc3C(N)=O)s2)cc1 | -18% | -1% | ? | -13% | ?
CCS(=O)(=O)Nc1cccc(C(=O)CC2(O)C(=O)Nc3ccccc32)c1 (stereo not drawn) | -1% | 2% | -10% | -7% | -26%
Cc1cc(Cl)ccc1OCC(O)CNCCc1ccc(S(N)(=O)=O)cc1 (stereo not drawn) | -9% | . | ? | -6% | 15µM*
Cc1ccc(NC(=O)Nc2cccs2)c(C)c1 | . | 4% | 15µM* | . | ?
O=C(CSc1ccc(Cl)cc1)N/N=C/c1ccc([N+](=O)[O-])o1 | -21% | . | 16µM* | ? | ?
CCOC(=O)C1=C(COC(=O)/C=C/c2ccc(SC)cc2)NC(=O)NC1C (stereo not drawn) | . | . | -25% | . | ?
CN1C[C@@H]2C(c3ccc(C(F)(F)F)cc3)C3(c4cccnc4)CC2(C3)[C@H]1c1ccccc1 (stereo partly drawn) | -25% | 13% | ? | -2% | 18µM*
O=c1c2ccccc2oc2ccc(NCCCN3CCOCC3)cc12 | ? | . | ? | -21% | -23%
COc1ccc(-c2cc(C#N)nc(Cl)n2)cc1 | 9% | . | 4.1µM* | -3% | 4.6µM*
CC(C)CC(NS(=O)(=O)c1ccc2c(c1)oc(=O)n2C)C(=O)NC1CCCc2ccccc21 (stereo not drawn) | 24% | 3% | ? | 14% | -29%
CCCCNc1nc(=S)[nH]c2cc(OC)c(OC)cc12 | 7.9µM* | 6% | -7% | 7.9µM* | -22%
CCc1ccccc1NC(=O)Cn1cc(S(=O)(=O)N2CCCC2)c(S(=O)(=O)N2CCCC2)c1 | . | -1% | 0% | . | 7%
O=C(Cc1cccs1)NCCSc1c(-c2ccc(Cl)cc2)[nH]c2ccccc12 | ? | 8% | 18µM* | ? | 13µM*
CN1CCN(c2ncc3nc(CCc4ccccc4)c(=O)n(C)c3n2)CC1 | 11% | . | 23µM* | 24% | ?
COc1ccc(-n2c(=O)c(CCC(=O)N(C)Cc3ccccc3C)nc3ccccc32)cc1 | 40% | 0% | ? | -6% | ?
Cc1c(Cc2ccccc2)sc(/N=C/c2ccc3ccccc3c2)c1C(N)=O | 6% | 0% | 0.73µM* | 6% | 0.82µM*
CCNC(=O)C1(C)CCCN(Cc2ccc(Oc3ccccc3)cc2)C1 (stereo not drawn) | . | . | 13µM* | . | 18µM*
O=C(COC(=O)CNC(=O)c1cccc([N+](=O)[O-])c1)Nc1cccc(S(=O)(=O)N2CCCC2)c1 | 22% | 5% | ? | -6% | ?
CCOc1ccc(S(=O)(=O)Nc2cccc(C(=O)N3CCN(C(C)=O)CC3)c2)cc1 | . | -7%[0.505 µM] | ? | . | -14%
CCOC(=O)c1ccc(NC(=O)c2c(Cl)cc(C)nc2C)cc1 | 33% | 5% | 3.3µM* | 6% | 5.2µM*
CC(=O)Nc1cc(-c2ccc(N)cc2)cn2c(-c3cccc(C(F)(F)F)c3)cnc12 | . | . | 16µM* | . | 16µM*
SMILES | RORg inh | TDP1 inh | DT40 TDP1 CPT | VP16 counter | DT40 TDP1 no CPT
O=C(CNS(=O)(=O)c1cccc(Cl)c1)Nc1ccc(-c2nc3ccccc3s2)cc1 | -35% | 1% | -15% | 2µM* | -5%
Cc1ccc2c(CNC3CCCCC3)c(C(=O)O)n(Cc3ccc(F)cc3)c2c1 | . | 5% | -20% | . | ?
COC(=O)[C@]1(Cc2ccccc2)N[C@H](c2ccc(-c3ccc(F)cc3)cc2)[C@@H]2C(=O)N(C)C(=O)[C@@H]21 | . | 0% | 18µM* | . | 16µM*
COc1cccc(CN2CCC(C(=O)N3CCC(C)CC3)CC2)c1 | -16% | 0% | 7% | 6% | -5%
C=CCNC(=O)/C(C#N)=C/c1c(N2CCN(c3ccc(OC)cc3)CC2)nc2c(C)cccn2c1=O | 20% | . | ? | 1% | 13µM*
Cc1ccc(-n2ncc3c(N4CCCC4)ncnc32)c(C)c1 | -15% | 10% | -3% | -15% | -8%
Nc1ccccc1C(=O)NCc1ccccc1 | 1% | 1% | ? | 4% | ?
CCn1c(C)cs/c1=N\S(=O)(=O)c1ccccc1 | . | -4% | -16% | . | -17%
COc1ccc(NC(=O)Cn2nc(-c3ccncc3)ccc2=O)cc1Cl | . | 7% | ? | . | -13%
COc1ccc(-c2noc(CCCC(=O)NCCc3ccccc3)n2)cc1OC | -40% | 4% | ? | -12% | ?
O=C(NC(=S)Nc1ccc(N2CCCCC2)cc1)c1ccc2c(c1)OCCO2 | 3.5µM* | 7% | ? | 5µM* | 16µM*
O=C(NCCN1CCOCC1)c1cc(-c2cccc(Cl)c2)on1 | 30% | 1% | -8% | 2% | ?
COc1ccc(/C=N/N=C2/NC(=O)C(CC(=O)NC(C)C)S2)cc1 (stereo not drawn) | -22% | 2% | 3% | -9% | 0%
CCNC(=S)NC1CC2CCCC(C1)N2Cc1ccco1 (stereo not drawn) | 0% | 4% | 6% | 4% | -6%
Cn1c(=O)oc2cc(S(=O)(=O)N3CCC4(CC3)OCCO4)ccc21 | 0% | -2% | -3% | 8% | -18%
COc1ccccc1N1CN(Cc2ccccc2)CNC1=S | 2µM* | 3% | 4% | ? | -12%
S=c1[nH]nc(Cc2n[nH]c(=S)n2-c2ccccc2)n1-c1ccccc1 | 23% | . | -9% | -14% | -12%
Cc1ccccc1C(=O)NCCc1sc(-c2ccc(Cl)cc2)nc1C | . | 7% | -23% | . | ?
CC1CCN(C(=O)COC(=O)/C=C/c2ccc(Br)o2)CC1 | . | -13% | -13% | . | 9%
COc1cc2c(cc1NC(=O)COc1ccccc1OC)oc1ccccc12 | 0% | 5% | ? | 6%[0.365 µM] | ?
Cc1ccc2c(C(=O)CN3CCN(C4CCCCC4)CC3)c(C)[nH]c2c1 | -8% | 1% | -26% | 0% | -25%
Cc1cc(=O)oc2c3c(cc(OCC(=O)NCc4ccncc4)c12)OC(C)(C)CC3 | 19% | . | ? | -10% | 23µM*
O=S1(=O)c2ccccc2OC(COCc2ccccc2)CN1C1CC1 (stereo not drawn) | . | 0%[56.1 µM] | 18µM* | . | 18µM*
CCCCc1ccc(C(=O)N/C(=C\c2ccc(C)cc2)C(=O)NC2CCCCC2)cc1 | . | 4%[12.3 µM] | 9.2µM* | . | 15µM*
Cc1ccc(C)c(N2CCN(CCCNC(=O)c3cnn(-c4ccccc4Cl)c3C3CCN(C(=O)OC(C)(C)C)CC3)CC2)c1 | . | 7% | 4.6µM* | . | 4.6µM*
CN(C(=O)COC(=O)c1ccccc1Nc1ccccc1)c1c(N)n(Cc2ccccc2)c(=O)[nH]c1=O | . | -5% | ? | . | 16µM*
